An excerpt weighted towards active compounds, which were near 4% of everything screened.
DUSP3 inh = VHR1 phosphatase inhibitors, primary screen, biochemical, absorbance, uHTS. Dual specificity protein phosphatase 3 (Homo sapiens), P51452. recombinant VHR phosphatase, pNPP absorbance. inhibition, % at 13.3 µM. 290,000 compounds, 0.52% hits; in the data active means inhibition above about 50%
Autofluor counter = compound fluorescence in toxin protease inhibitor counterscreen. fluorescence intensity (test concentration not listed). 360,000 compounds, 3.1% hits. compound autofluorescence counterscreen, microsphere flow cytometry; hits give high values. AID 624483; in the data active means fluorescence intensity above about 16000; inconclusive means no clear call, values can overlap the other calls
MazF activator = activators of E. coli MazEF toxin-antitoxin RNase, primary screen, biochemical, fluorescence, uHTS. Endoribonuclease toxin MazF (Escherichia coli (strain K12)), P0AE70. FAM/BHQ RNA-DNA oligo cleavage fluorescence, 5 h. activation, % at 20 µM. 350,000 compounds, 0.32% hits; in the data active means activation above about 50%
BoNT A protease = BoNT/A light chain protease inhibitors, primary screen, biochemical, flow cytometry, MLPCN library; inhibition, % at 10 µM; multiplex microsphere protease substrate cleavage; 360,000 compounds, 0.17% hits
Anthrax LF prot = Bacillus anthracis LF protease inhibitors, primary screen, biochemical, multiplex microsphere, MLPCN library; 360,000 compounds, 0.12% hits; inhibition, % at 10 µM; multiplex microsphere protease cleavage assay; Lethal factor (Bacillus anthracis), P15917
Target sequence (P15917 whole entry, looked up): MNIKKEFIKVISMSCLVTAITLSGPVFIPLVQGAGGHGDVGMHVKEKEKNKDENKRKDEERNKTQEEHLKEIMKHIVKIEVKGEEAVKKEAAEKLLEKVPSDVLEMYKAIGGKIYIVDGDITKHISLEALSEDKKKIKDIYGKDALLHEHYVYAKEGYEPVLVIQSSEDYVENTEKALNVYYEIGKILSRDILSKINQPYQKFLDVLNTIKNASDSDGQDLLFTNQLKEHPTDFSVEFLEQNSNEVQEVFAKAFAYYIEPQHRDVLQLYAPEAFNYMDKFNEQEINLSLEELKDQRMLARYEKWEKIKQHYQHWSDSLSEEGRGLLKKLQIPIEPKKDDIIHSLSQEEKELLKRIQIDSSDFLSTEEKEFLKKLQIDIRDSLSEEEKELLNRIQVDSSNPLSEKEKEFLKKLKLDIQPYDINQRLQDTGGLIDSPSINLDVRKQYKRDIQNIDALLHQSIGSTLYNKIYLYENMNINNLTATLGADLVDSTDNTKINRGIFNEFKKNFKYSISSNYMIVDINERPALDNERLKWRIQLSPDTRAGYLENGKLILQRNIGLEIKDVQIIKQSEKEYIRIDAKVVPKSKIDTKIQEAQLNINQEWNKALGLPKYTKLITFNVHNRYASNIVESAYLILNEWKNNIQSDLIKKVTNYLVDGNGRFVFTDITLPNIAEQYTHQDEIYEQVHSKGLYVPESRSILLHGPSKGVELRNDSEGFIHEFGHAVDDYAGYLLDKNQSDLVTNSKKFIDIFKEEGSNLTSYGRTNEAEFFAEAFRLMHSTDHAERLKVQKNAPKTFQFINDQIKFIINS
BoNT-F LC inh = BoNT/F light chain protease inhibitors, primary screen, biochemical, flow cytometry, MLPCN library. Botulinum neurotoxin type F light chain protease (Clostridium botulinum). Multiplex microsphere protease cleavage assay. inhibition, % at 10 µM. 360,000 compounds, 0.22% hits; in the data active means inhibition above about 35%, passing the limit was not always enough; inconclusive means no clear call, values can overlap the other calls
Of the large screens only hits and unclear results are named; the others gave an inactive call. Unless noted, no stated cut-off is given here; in the data, active means inhibition above about 30%; inconclusive means no clear call, values can overlap the other calls; inactive means below that.

CCOC(=O)CSc1nc2c(c(=O)[nH]c(=O)n2C)n1CCCc1ccccc1	Autofluor counter 22767
CC(=O)c1ccc(NC(=O)C2CCCNC2=O)cc1 (centres undefined)	Autofluor counter 21778, BoNT A protease inconclusive
CCCCNC(=O)CNC(=O)c1cccs1	none
CCNc1ccc(Br)cc(C(=O)/C=C/c2ccc(Cl)cc2Cl)c1=O	Autofluor counter 17500, BoNT A protease inconclusive, Anthrax LF prot 43
C=CCOC(=O)C1CC=CCC1C(=O)Oc1ccc(F)cc1F (centres undefined)	Autofluor counter 24043, BoNT A protease inconclusive
O=C1CC(c2ccccc2)n2nc(NC(=O)c3ccccc3)nc2N1 (centres undefined)	none
O=C(CCNS(=O)(=O)c1ccc(Br)s1)NC1CCCC1	Autofluor counter 24053
COC(=O)CSc1ncnc2scc(-c3ccccc3)c12	none
C=CCn1c(O)c(C2=c3ccccc3=NC2=O)c2ccccc21	DUSP3 inh 60
CCSc1nnc2n1C(C)(C)Cc1ccccc1-2	none
CCN(CC)C(=O)c1ccccc1NC(=O)c1ccccc1	none
O=C(O)Cn1c(O)c(C2=c3ccccc3=NC2=O)sc1=O	none
CC1CN(c2nc3c(c(=O)n(C)c(=O)n3C)n2Cc2c(Cl)cccc2Cl)CC(C)O1 (centres undefined)	none (no result: DUSP3 inh)
COc1ccc(-c2nc(N)nc(C(F)(F)F)c2-c2cscn2)c(O)c1	none
O=C1CC(c2ccccc2)n2ncnc2N1 (centres undefined)	Autofluor counter 21144, BoNT A protease inconclusive
Cc1ccc(C(=S)NCS(=O)(=O)c2ccc(C)cc2)cc1	Autofluor counter 23970
NC(N)=NCCCS(=O)(=O)Nc1ccc(Nc2c3ccccc3nc3cc([N+](=O)[O-])ccc23)cc1	MazF activator 51 (no result: DUSP3 inh)
NC(=NCc1ccc2c(c1)OCO2)NC(=O)c1ccccc1	BoNT-F LC inh 45.3
CCOC(=O)Cn1c(-c2ccccc2)nc2ccccc2c1=O	none
CCOC(=O)CSc1nc(N)c(C#N)c(-c2ccc(OC)cc2)c1C#N	none
Cc1ccc(S(=O)(=O)N2CCN(C(=O)C3COc4ccccc4O3)CC2)cc1C (centres undefined)	Autofluor counter 19329, BoNT A protease inconclusive
COc1ccc(C(C#N)=Cc2ccccc2OC)cc1	none (no result: DUSP3 inh)
CCC(Sc1nc2cc(OC)c(OC)cc2c(=O)n1CCc1ccc(S(N)(=O)=O)cc1)C(=O)NCCOC (centres undefined)	none
Cc1cccc(C(=O)NNC2=CC(=O)CC(C)(C)C2)c1O	none
Cc1cccc(NC(=O)c2sc3nc4c(c(-c5cccs5)c3c2N)CN(C)CC4)c1	none
COc1ccccc1C(=O)Nc1ccnn1C1CCN(Cc2csc(C(C)=O)c2)CC1	none
Cc1cc(=O)n2[nH]c(-c3ccco3)nc2n1	none
Cc1ccccc1-n1sc2cc(F)ccc2c1=O	BoNT A protease 88.6
Cc1ccc(C(C#N)N2CCOCC2)cc1 (centres undefined)	Autofluor counter 22170
CC(NC(=O)c1ccc(F)cc1)c1nc2ccccc2n1Cc1ccccc1F (centres undefined)	Autofluor counter 26278
O=C(c1nnc(Cc2ccc(Cl)cc2)o1)N1CCOCC1	none
CC1CCC(C(C)C)C(OP(N)(=O)c2ccccc2)C1 (centres undefined)	none
Cn1nnc(-c2ccc(OCc3ccccc3F)cc2)n1	Autofluor counter 23800
CSc1nnc(SCC(=O)NC(=O)c2ccccc2)s1	none (no result: DUSP3 inh)
CCCc1cc(=O)n2[nH]c(-c3ccco3)nc2n1	Autofluor counter 23273
COc1ccc(C(C#N)=Cc2ccc(OC)c(OC)c2)cc1	none (no result: DUSP3 inh)
Cc1ccc(S(=O)(=O)NC(=O)CSc2nc3ccccc3s2)cc1	Autofluor counter 16909
CCOc1ccc(CCN2C(=S)N([C@@H](Cc3ccc(O)cc3)CN3CCC[C@@H]3CN3C(=S)NC[C@@H]3CC(C)C)C[C@@H]2Cc2ccccc2)cc1	none (no result: DUSP3 inh, MazF activator)
CC(C)(C)Cc1c(-c2cccc(Cl)c2)nc2ccc(Cl)cn12	none (no result: DUSP3 inh, MazF activator)
CCOc1ccc(C(=S)NC2CCCCC2)cc1	Autofluor counter 20072, BoNT A protease inconclusive

Compound activity: PubChem BioAssay, several laboratories
